Reference: PubChem BioAssay (NCI)
Compounds without any hit were thinned out: in the full panel of roughly 83,000, 20% have a hit.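 Testing used 96-well plates and a 48-hour single-concentration exposure. Example: -40 means 40% of the starting cells died.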 Active and inactive are the calls of the source. How the source made its calls: active means growth percent below 10; inactive means the rest.

What was measured:
Test in all cases: NCI-60 one-dose screen, 48 h (100 = growth as untreated, 0 = no growth, -100 = all killed)
Conditions in all cases: 10 µM unless noted
[1] = tested on: NCI-H226 lung
[2] = tested on: NCI-H322M lung
[3] = tested on: HOP-62 NSCLC
[4] = tested on: NCI-H460 lung
[5] = tested on: HOP-92 NSCLC
[6] = tested on: NCI-H522 lung
[7] = tested on: A549/ATCC NSCLC
[8] = tested on: 786-0 renal
[9] = tested on: COLO 205 colon
[10] = tested on: DU-145 prostate
[11] = tested on: K-562 leukemia
[12] = tested on: MALME-3M melanoma
[13] = tested on: MDA-MB-231 breast
[14] = tested on: RXF 393 renal
[15] = tested on: SF-268 CNS
[16] = tested on: SF-295 CNS
[17] = tested on: SF-539 CNS
[18] = tested on: UACC-257 melanoma
[19] = tested on: M14 melanoma

Measured: growth

COc1ccc(C(=O)c2cc(C)c(OC)c(C)c2)c(OC)c1N(C(=O)CCl)C(=O)CCl
inactive: [2] 36.2% | [7] 13.4% | [8] 13.2% | [12] 49.8% | [14] 23.7% | [15] 24.6% | [18] 46.2%
active: [1] 7.88% | [3] 9.36% | [4] 1.32% | [5] 7.45% | [6] 6.33% | [9] -39.4% | [10] 0.0631% | [11] 9.77% | [13] -1.61% | [16] 5.4% | [17] -21.1% | [19] -20.7%

CN1C(N2CCN(S(=O)(=O)c3ccccc3)CC2)=NS(=O)(=O)c2ccccc21
active: [14] -6.07%
inactive: [1] 112% | [2] 82.6% | [3] 89% | [4] 103% | [5] 86.8% | [6] 80.2% | [7] 69.7% | [8] 99.5% | [9] 109% | [10] 139% | [12] 103% | [13] 104% | [15] 101% | [16] 39.9% | [17] 111% | [18] 61.5%

O=c1c2c(c(=O)n1O)c1c3ccc[nH]c3nc1c1nc3[nH]cccc3c12
inactive: [1] 87.1% | [2] 91% | [3] 83% | [4] 93.1% | [5] 80.1% | [6] 55% | [7] 79.4% | [8] 87.5% | [9] 94.9% | [10] 95.4% | [12] 84.3% | [13] 77.4% | [14] 87% | [15] 71.7% | [16] 96% | [17] 83.9% | [18] 85.4% | [19] 94%

Nc1c(C(=O)Nc2cccc3cnccc23)sc2nc3c(cc12)CN(Cc1ccccc1)CC3
inactive: [1] 92.5% | [2] 96.9% | [3] 98.7% | [4] 109% | [5] 96.4% | [6] 97.2% | [7] 107% | [8] 109% | [9] 112% | [10] 109% | [11] 96.5% | [12] 101% | [13] 89.1% | [14] 103% | [15] 103% | [16] 106% | [17] 107% | [18] 124% | [19] 102%

C=CCN1C(=O)/C(=C/C(=O)OC)S/C1=N\NC(=O)c1cc2ccc1/C=C\c1ccc(cc1)/C=C\2
inactive: [1] 87.5% | [2] 97.1% | [3] 107% | [4] 102% | [5] 81.4% | [6] 60.7% | [7] 94.8% | [8] 91.2% | [9] 110% | [10] 106% | [11] 51.9% | [12] 92.4% | [13] 97.7% | [14] 94.8% | [15] 103% | [16] 93.6% | [17] 99.7% | [18] 91.1% | [19] 78.9%

O=C(CSc1nc2ccccc2[nH]1)NCc1ccccc1
inactive: [1] 95.9% | [2] 97.4% | [3] 88.5% | [4] 103% | [5] 105% | [6] 98.3% | [7] 100% | [8] 102% | [9] 111% | [10] 110% | [12] 109% | [13] 103% | [14] 101% | [15] 98% | [16] 102% | [17] 95.6% | [18] 100% | [19] 107%

CSc1nc2sc3cccc(Cl)c3n2c(=N)c1C#N
inactive: [1] 93.5% | [3] 97% | [4] 102% | [5] 82.4% | [6] 78.9% | [7] 100% | [9] 56.1% | [10] 105% | [11] 106% | [12] 95.3% | [13] 90.1% | [14] 131% | [15] 102% | [16] 108% | [17] 109% | [18] 108% | [19] 102%

COc1ccc(OC)c(CCn2cncc2-c2c[nH]c3ccccc23)c1
inactive: [1] 68.3% | [2] 82.8% | [3] 74.3% | [4] 92% | [5] 46.7% | [6] 71% | [7] 90.8% | [9] 90.1% | [10] 88.4% | [11] 42.4% | [12] 74.5% | [13] 72.2% | [14] 74.4% | [15] 71.1% | [16] 71.6% | [17] 88.5% | [18] 80.8% | [19] 73.3%

CCOC(=O)c1cc(C(=O)c2ccc(Br)cc2)n2ccc(/C=C/c3cc[n+](CC(=O)c4ccc(OC)cc4)cc3)cc12
inactive: [1] 101% | [2] 96.2% | [3] 100% | [4] 96.4% | [5] 96.4% | [6] 91.8% | [7] 73.3% | [9] 91.7% | [10] 87% | [12] 97.9% | [13] 71.6% | [14] 94.4% | [15] 110% | [16] 103% | [17] 102% | [18] 100% | [19] 95.9%
active: [11] 3.23%

C/C(=N\Nc1cc(C)nc2ccc(Br)cc12)c1ccc([N+](=O)[O-])cc1
inactive: [1] 90% | [2] 82.7% | [3] 76.9% | [4] 69.8% | [5] 77% | [6] 76.6% | [7] 78.6% | [8] 10% | [9] 31.8% | [10] 64.8% | [11] 11.3% | [12] 123% | [13] 59.4% | [14] 68.6% | [15] 97.8% | [16] 49.4% | [18] 107% | [19] 84.6%
active: [17] -43.6%

CC1=C(C(=O)/C=C/c2c[nH]c3ccccc23)C(c2ccccc2)NC(=S)N1 (centres undefined)
inactive: [1] 80.4% | [2] 101% | [3] 97.9% | [4] 99.6% | [5] 90.1% | [6] 89% | [7] 106% | [8] 102% | [9] 121% | [10] 113% | [11] 90.1% | [12] 97.7% | [13] 85.3% | [14] 105% | [15] 92.7% | [16] 97.6% | [17] 98.2% | [18] 102% | [19] 94.4%

Cc1ccc(C(=O)/C(=C\c2ccc([N+](=O)[O-])cc2)S(=O)Cc2ccc(Cl)cc2)cc1 (centres undefined)
active: [6] -5.71% | [8] -52.4% | [14] -69%
inactive: [1] 66.4% | [2] 80.3% | [3] 46.7% | [4] 30% | [5] 64.8% | [7] 84.1% | [9] 20.7% | [10] 23.3% | [12] 34.1% | [13] 23.8% | [15] 25.5% | [16] 73.2% | [17] 53.5% | [18] 94.9%

Cc1ccc(/C=N/NC(=O)CSc2nc3ccccc3c(=O)n2Cc2ccc(S(N)(=O)=O)cc2)cc1
inactive: [1] 84.6% | [2] 102% | [3] 85.7% | [4] 98.5% | [5] 109% | [6] 42.5% | [7] 85.9% | [8] 99.3% | [9] 105% | [10] 105% | [11] 63.3% | [12] 97% | [13] 89.7% | [14] 86.8% | [15] 78.2% | [16] 95% | [17] 102% | [18] 96.4% | [19] 98.1%

CCCCCCNC(=O)Nc1ccc2cc3ccc(NC(=O)NCCCCCC)cc3nc2c1
inactive: [1] 79.5% | [3] 18.1% | [5] 68.9% | [7] 23.7% | [8] 27.5% | [9] 17.5% | [10] 21.7% | [18] 72.6%
active: [4] -11.9% | [6] -67.1% | [11] -29.6% | [12] -35.7% | [13] -23.6% | [14] -47.7% | [15] -62.8% | [16] -47.5% | [17] -77.1%

O=Cc1cc2ccccc2nc1Oc1ccc(C(F)(F)F)cc1
inactive: [1] 76.9% | [2] 94.9% | [3] 80.9% | [4] 98.8% | [5] 52.8% | [6] 85.4% | [7] 98.4% | [8] 101% | [9] 83.6% | [10] 98.4% | [11] 59% | [12] 96% | [13] 75.7% | [14] 91.9% | [15] 83.4% | [16] 82.9% | [17] 97.8% | [18] 107% | [19] 99.8%

C=C1C(=O)O[C@H]2[C@H]1CC/C(CNC(=O)c1cccc3ccccc13)=C\CC[C@@]1(C)O[C@@H]21
active: [5] -11% | [6] -46.7%
inactive: [1] 78% | [2] 90.5% | [3] 93.1% | [4] 78.6% | [7] 76.9% | [8] 32.2% | [9] 28.5% | [10] 33.8% | [12] 36.2% | [13] 34.1% | [14] 27.5% | [15] 63.1% | [16] 85.9% | [17] 59.7% | [18] 66.2% | [19] 38.2%

COc1ccc(C(=O)C2C(C#N)C(C#N)C3c4ccccc4C=CN23)cc1 (centres undefined)
inactive: [1] 74.7% | [2] 89% | [3] 92.9% | [4] 97.7% | [5] 85.9% | [6] 71.9% | [7] 87.2% | [9] 107% | [10] 103% | [11] 73.1% | [12] 92.1% | [13] 79.2% | [14] 77.9% | [15] 91% | [16] 95.8% | [17] 95.4% | [18] 85.7% | [19] 96.2%
